From ChEMBL document CHEMBL2218924, “A broad activity screen in support of a chemogenomic map for kinase signalling research and drug discovery” (Biochem J, 2013)

Legend:
[1] = molecular target: T1, Ephrin type-B receptor 1 (Homo sapiens) (UniProt P54762); conditions: at 10 µM
T1 sequence (whole entry): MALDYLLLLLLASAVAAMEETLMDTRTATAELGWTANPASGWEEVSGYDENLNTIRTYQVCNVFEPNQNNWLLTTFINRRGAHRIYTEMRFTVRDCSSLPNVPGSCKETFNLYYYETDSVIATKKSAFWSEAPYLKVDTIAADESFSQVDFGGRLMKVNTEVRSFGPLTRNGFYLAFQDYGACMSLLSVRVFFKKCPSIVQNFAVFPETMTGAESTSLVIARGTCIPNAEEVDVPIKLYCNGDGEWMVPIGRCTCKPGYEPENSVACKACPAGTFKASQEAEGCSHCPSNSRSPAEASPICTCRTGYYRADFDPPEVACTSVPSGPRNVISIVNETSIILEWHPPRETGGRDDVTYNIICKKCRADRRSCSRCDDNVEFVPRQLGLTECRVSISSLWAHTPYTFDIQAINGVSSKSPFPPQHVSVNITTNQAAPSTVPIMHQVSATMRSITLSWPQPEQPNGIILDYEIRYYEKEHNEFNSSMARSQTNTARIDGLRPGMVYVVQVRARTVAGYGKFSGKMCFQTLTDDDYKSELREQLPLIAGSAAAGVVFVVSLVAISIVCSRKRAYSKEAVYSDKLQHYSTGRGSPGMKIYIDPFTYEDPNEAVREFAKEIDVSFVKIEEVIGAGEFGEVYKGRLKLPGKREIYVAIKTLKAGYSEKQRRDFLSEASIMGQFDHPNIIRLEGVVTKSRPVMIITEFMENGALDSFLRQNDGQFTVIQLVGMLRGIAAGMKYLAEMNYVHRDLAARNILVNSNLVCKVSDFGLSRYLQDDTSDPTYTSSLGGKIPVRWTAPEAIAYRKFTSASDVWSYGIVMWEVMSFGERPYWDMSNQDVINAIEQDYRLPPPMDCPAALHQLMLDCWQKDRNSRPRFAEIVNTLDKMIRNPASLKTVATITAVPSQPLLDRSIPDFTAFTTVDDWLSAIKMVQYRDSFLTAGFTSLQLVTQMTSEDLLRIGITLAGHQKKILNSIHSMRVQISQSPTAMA

[2] = molecular target: T2, Ephrin type-B receptor 2 (Homo sapiens) (UniProt P29323); conditions: at 1 µM
T2 sequence (whole entry): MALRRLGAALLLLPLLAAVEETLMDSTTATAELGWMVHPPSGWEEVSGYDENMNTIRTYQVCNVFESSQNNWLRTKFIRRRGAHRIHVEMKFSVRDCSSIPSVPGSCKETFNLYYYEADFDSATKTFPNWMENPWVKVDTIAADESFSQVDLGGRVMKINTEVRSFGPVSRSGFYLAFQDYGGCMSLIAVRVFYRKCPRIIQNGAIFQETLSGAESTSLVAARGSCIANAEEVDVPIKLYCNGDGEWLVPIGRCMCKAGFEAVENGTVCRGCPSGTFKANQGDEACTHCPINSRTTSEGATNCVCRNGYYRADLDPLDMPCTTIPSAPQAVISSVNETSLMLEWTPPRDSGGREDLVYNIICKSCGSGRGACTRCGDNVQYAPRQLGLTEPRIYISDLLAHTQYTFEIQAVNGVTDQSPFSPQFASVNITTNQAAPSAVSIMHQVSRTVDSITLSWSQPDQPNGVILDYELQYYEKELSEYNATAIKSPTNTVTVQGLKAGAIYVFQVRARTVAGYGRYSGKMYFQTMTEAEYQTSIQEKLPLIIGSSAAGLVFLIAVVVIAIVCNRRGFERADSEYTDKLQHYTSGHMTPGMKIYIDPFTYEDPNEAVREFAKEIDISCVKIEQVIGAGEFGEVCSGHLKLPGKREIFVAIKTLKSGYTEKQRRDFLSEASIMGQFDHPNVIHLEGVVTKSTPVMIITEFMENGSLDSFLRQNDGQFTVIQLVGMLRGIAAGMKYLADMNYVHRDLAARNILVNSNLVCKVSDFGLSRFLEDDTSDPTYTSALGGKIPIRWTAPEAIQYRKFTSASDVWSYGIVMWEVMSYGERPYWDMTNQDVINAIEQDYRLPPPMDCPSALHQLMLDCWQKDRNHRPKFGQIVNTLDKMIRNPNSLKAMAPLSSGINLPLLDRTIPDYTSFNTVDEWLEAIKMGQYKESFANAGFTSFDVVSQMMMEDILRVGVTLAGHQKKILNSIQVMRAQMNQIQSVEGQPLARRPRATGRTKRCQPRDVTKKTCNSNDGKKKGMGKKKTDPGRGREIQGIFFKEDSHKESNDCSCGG

[3] = molecular target: T2, Ephrin type-B receptor 2 (Homo sapiens); conditions: at 10 µM
[4] = molecular target: T3, Ephrin type-B receptor 3 (Homo sapiens) (UniProt P54753); conditions: at 1 µM
T3 sequence (whole entry): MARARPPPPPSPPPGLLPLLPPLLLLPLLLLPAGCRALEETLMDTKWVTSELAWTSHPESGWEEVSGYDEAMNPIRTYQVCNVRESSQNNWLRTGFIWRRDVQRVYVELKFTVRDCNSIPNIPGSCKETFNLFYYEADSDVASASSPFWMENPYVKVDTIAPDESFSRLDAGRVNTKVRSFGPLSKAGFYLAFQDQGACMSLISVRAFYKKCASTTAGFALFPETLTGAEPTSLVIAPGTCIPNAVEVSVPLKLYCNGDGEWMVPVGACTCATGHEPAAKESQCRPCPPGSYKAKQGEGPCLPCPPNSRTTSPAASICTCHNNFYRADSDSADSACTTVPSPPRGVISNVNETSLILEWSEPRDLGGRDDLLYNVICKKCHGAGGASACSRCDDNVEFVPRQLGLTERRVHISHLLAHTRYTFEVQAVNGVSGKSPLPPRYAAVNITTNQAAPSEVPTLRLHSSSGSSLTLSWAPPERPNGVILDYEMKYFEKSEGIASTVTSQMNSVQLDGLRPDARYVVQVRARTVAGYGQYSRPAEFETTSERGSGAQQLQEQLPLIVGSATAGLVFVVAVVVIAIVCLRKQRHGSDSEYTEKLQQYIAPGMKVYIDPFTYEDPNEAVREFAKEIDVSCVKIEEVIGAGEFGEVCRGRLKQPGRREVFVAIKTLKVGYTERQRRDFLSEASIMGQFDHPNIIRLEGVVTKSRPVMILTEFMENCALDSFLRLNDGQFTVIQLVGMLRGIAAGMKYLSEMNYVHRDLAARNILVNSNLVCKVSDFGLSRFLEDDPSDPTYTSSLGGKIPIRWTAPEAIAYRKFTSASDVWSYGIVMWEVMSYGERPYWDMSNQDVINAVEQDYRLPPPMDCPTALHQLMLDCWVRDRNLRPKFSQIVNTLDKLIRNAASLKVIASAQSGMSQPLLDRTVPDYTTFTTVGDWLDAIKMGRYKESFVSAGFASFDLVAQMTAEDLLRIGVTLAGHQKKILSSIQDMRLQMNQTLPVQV

[5] = molecular target: T3, Ephrin type-B receptor 3 (Homo sapiens); conditions: at 10 µM
[6] = molecular target: T4, Ephrin type-B receptor 4 (Homo sapiens) (UniProt P54760); conditions: at 1 µM
T4 sequence (whole entry): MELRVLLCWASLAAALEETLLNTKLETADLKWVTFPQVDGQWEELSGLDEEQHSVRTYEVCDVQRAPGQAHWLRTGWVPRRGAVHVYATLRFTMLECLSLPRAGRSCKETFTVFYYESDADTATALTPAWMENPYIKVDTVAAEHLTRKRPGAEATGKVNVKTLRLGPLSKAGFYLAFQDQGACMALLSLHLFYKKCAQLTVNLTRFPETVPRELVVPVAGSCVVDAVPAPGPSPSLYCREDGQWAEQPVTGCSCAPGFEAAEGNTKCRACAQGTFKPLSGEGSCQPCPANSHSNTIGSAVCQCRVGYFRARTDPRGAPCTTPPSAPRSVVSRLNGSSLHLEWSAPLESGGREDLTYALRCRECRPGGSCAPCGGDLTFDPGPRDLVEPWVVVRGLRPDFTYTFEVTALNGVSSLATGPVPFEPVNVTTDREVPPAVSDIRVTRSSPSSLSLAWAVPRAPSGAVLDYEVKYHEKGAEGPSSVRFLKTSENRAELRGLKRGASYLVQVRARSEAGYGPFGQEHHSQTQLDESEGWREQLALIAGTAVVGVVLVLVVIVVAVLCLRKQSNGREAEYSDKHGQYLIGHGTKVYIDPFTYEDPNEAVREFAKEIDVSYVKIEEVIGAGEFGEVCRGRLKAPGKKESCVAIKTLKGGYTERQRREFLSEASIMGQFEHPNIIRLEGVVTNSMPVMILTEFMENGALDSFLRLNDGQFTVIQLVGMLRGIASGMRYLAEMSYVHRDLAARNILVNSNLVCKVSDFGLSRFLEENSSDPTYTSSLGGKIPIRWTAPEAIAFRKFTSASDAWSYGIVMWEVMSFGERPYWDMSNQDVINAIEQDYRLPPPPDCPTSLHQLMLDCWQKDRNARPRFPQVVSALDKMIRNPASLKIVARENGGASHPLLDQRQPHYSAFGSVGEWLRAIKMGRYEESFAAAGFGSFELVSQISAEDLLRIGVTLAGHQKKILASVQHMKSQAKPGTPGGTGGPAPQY

[7] = molecular target: T4, Ephrin type-B receptor 4 (Homo sapiens); conditions: at 10 µM
[8] = molecular target: Receptor tyrosine-protein kinase erbB-4 (Homo sapiens) (UniProt Q15303); conditions: at 1 µM
[9] = molecular target: Receptor tyrosine-protein kinase erbB-4 (Homo sapiens) (UniProt Q15303); conditions: at 10 µM
[10] = molecular target: Focal adhesion kinase 1 (Homo sapiens) (UniProt Q05397); conditions: at 1 µM
Focal adhesion kinase 1 (Homo sapiens), sequence (Q05397 2-1052 limits assumed): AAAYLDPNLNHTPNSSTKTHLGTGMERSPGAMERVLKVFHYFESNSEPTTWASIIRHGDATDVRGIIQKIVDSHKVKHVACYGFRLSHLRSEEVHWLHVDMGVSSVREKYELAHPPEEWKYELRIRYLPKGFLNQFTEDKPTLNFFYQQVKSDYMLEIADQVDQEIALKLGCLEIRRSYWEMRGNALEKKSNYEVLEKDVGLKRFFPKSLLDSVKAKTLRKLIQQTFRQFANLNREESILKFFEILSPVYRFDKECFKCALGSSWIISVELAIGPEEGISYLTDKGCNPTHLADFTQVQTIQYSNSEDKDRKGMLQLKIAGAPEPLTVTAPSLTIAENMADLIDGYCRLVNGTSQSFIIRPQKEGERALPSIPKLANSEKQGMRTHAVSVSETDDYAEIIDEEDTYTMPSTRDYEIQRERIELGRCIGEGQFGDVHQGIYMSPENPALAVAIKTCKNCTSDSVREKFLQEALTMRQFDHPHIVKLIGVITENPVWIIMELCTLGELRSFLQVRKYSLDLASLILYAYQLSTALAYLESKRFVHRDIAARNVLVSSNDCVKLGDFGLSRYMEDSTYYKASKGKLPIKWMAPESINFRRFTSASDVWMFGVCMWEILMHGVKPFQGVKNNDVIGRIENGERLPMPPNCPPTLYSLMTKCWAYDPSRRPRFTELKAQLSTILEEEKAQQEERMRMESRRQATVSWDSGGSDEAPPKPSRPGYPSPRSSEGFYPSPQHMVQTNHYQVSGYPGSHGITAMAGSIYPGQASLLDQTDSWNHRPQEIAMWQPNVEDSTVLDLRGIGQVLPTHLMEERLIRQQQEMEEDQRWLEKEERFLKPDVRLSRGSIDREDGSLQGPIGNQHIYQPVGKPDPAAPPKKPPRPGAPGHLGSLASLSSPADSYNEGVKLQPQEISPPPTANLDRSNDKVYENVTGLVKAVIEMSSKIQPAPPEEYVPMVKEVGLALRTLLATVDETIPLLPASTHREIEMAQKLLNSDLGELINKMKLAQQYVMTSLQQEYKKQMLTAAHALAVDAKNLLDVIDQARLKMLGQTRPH

Receptor tyrosine-protein kinase erbB-4 (Homo sapiens), sequence (Q15303 whole entry): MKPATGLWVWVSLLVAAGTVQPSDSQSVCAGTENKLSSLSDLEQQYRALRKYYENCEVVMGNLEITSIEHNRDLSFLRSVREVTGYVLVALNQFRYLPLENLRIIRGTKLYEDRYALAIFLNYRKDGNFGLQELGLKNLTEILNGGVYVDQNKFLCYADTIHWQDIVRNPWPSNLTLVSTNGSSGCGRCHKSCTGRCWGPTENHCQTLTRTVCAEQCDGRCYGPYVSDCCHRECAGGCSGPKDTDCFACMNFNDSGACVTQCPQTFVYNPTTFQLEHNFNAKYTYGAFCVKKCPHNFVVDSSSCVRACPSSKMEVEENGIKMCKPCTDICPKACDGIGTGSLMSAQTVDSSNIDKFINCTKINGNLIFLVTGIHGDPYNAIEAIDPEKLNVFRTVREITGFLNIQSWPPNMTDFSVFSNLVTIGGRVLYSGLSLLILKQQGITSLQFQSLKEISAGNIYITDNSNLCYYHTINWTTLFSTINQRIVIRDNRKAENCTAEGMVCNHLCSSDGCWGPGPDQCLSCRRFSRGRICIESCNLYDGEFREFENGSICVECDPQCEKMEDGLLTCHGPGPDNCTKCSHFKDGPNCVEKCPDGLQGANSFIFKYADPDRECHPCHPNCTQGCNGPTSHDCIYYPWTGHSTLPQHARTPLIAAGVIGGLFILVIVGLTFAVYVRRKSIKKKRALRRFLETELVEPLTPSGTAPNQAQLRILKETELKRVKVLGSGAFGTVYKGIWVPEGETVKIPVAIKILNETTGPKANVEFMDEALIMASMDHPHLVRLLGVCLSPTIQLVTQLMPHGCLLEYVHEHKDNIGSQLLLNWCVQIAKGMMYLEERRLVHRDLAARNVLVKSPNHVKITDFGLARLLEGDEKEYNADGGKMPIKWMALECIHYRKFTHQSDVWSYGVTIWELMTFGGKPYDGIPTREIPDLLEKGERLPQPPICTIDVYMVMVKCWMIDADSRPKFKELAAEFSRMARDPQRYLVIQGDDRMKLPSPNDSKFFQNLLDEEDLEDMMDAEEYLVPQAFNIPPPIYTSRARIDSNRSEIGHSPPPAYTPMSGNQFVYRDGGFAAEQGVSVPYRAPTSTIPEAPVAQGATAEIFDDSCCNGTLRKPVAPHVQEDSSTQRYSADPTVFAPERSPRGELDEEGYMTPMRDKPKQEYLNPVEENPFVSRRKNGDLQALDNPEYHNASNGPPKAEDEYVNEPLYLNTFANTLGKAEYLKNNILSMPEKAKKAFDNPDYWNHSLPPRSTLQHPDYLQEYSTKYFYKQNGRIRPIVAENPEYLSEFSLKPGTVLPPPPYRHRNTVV

Compound | residual activity [1] | residual activity [2] | residual activity [3] | residual activity [4] | residual activity [5] | residual activity [6] | residual activity [7] | residual activity [8] | residual activity [9] | residual activity [10]
CO[C@H]1[C@@H](OC)C[C@H](C)[C@@H](OC)C2=CC(=O)C=C(NC(=O)/C(C)=C/C=C/[C@H](OC)[C@@H](OC(N)=O)/C(C)=C/[C@@H]1C)C2=O | 103% | 115% | 128% | 111% (inactive) | 102% | 94% | 113% | 92% | 67% | 110%
O=C1NC(=O)c2cc(Nc3ccc(F)cc3)c(Nc3ccc(F)cc3)cc21 | 60% | 105% | 69% | 100% (inactive) | 105% | 95% | 56% | 87% | 35% | 137%
COc1cc2ncnc(Nc3ccc(Oc4ccccc4)cc3)c2cc1OC | 107% | 115% | 109% | 120% (inactive) | 93% | 106% | 138% | -3% | -5% | 72%
CN(C)c1ccc(/C=C2\C(=O)Nc3ccccc32)cc1 | 80% | 112% | 130% | 108% (inactive) | 123% | 97% | 121% | 115% | 82% | 82%
COc1cc2ncnc(Nc3ccc(O)c(Br)c3)c2cc1OC | 10% | 65% | 1% | 99% (inactive) | 123% | 19% | 0% | 16% | -1% | 106%
